Shown are actives, neighbours in structure and some others; about 4.4% of the full set was active somewhere.
TIM10 inh = inhibits growth of TIM10 yeast strain. S. cerevisiae TIM10 strain growth, BacTiter-Glo luminescence, 24 h. AID 463195. actives 1.4% (n = 330,000). inhibition, % at 10 µM;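 active means inhibition of 40% or more at the single tested concentration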;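 further: wild-type TIM10 isogenic control strain grown at permissive 25 °C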
tim23-1 inh = inhibits growth of tim23-1 mutant yeast; S. cerevisiae tim23-1 growth, BacTiter-Glo luminescence, 24 h; inhibition, % at 20 µM; actives 1.3% (n = 330,000);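 active means growth inhibition of the mutant yeast at or above 50%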;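 further: temperature-sensitive mutant grown at 25 °C; plate controls were DMSO-treated mutant yeast for no effect and medium wells lacking yeast for full effect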
tim10-1 inh = tim10-1 yeast growth inhibition; S. cerevisiae tim10-1 ts strain growth, BacTiter-Glo, 24 h; inhibition, % at 20 µM; actives 2.2% (n = 330,000);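 active means inhibition of at least 40%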;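 further: mutant grown at 25 °C; 0% = DMSO wells with yeast and 100% = wells holding no yeast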
SKKanGAS inh = SKKanGAS growth inhibition; S. pyogenes SKKanGAS, kanamycin growth, BacTiter-Glo, 6 h; inhibition, % at 7.5 µM; actives 1.3% (n = 300,000);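 active means mean replicate score, as percent of positive control median, at least 50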;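 further: strain carries kanamycin resistance gene driven by streptokinase promoter and grows in 40 µg/ml kanamycin; loss of luminescence reflects streptokinase promoter inhibition or plain growth inhibition; 0% = median of DMSO wells and 100% = positive control at its reference dose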
PfHsp90 set2 = inhibits growth of yeast expressing Plasmodium falciparum Hsp90; S. cerevisiae expressing PfHsp90, BacTiter-Glo ATP, 48 h; yeast lacking PDR1 and PDR3 efflux regulators; actives 0.32% (n = 310,000); inhibition, % at 9.4 µM;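 active means every replicate shows inhibition above about 80%, whatever the replicate mean, limit read from the data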;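 further: 0% = DMSO neutral controls and 100% = 20 µM radicicol positive controls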
tim10-1 conf = confirmation of tim10-1 mutant yeast growth inhibitors; shares compounds with tim10-1 inh; S. cerevisiae tim10-1 ts strain growth, BacTiter-Glo, 24 h; inhibition, % at 20 µM; actives 56% (n = 7,400); AID 463213;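 active means inhibition of yeast growth at or above a set limit in either of two repeat tests at 20 µM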;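 further: tim10-1 mutant grown at permissive 25 °C to find synthetic lethal compounds; 0% = DMSO yeast wells and 100% = medium wells without yeast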
TIM10 conf = confirmation of TIM10 yeast growth inhibitors | shares compounds with TIM10 inh | S. cerevisiae tim10 strain growth, BacTiter-Glo luminescence, 24 h | inhibition, % at 10 µM | actives 63% (n = 4,600);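 active means inhibition of yeast growth at or above a set limit in either of two replicates at 10 µM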;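 further: this counterscreen used the strain with wild-type TIM10; 0% = yeast with DMSO and 100% = medium wells lacking yeast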
tim23-1 conf = confirmation of tim23-1 mutant yeast growth inhibitors; shares compounds with tim23-1 inh; S. cerevisiae tim23-1 growth, BacTiter-Glo luminescence, 24 h; inhibition, % at 20 µM; actives 83% (n = 4,400); AID 463218;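 active means inhibition above about 39% in either of two replicate wells at 20 µM, limit read from the data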;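 further: temperature-sensitive tim23-1 mutant grown at 25 °C; 0% = DMSO wells with yeast and 100% = medium wells without yeast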
The depositor's hits bear a star; nt = no result given; ! = repeats disagree.

SMILES	TIM10 inh	tim23-1 inh	tim10-1 inh	SKKanGAS inh	PfHsp90 set2	tim10-1 conf	TIM10 conf	tim23-1 conf
COc1cn(-c2ccccc2)nc1C(=O)Nc1ccc(C)cc1Cl	0	8	12	-2	-25	nt	nt	nt
CNC(=O)c1ccsc1NC(=O)c1ccc2c(c1)CCCC2	54*	63*	49*	0	13	30*	47*	72*
COc1ccc(CN2c3c(Br)cccc3C(=O)CS2(=O)=O)cc1	14	72*	42*	nt	-20	41*	nt	60*
N/C(Cc1ccc(Cl)cc1Cl)=N\OC(=O)Cc1ccccc1	86*	75*	52*	24	17	23	88*	61*
CC(C)CN1C(=S)SC(C)(C)C1n1oc(=O)n(-c2ccccc2)c1=O (stereo not drawn)	29	34	30	10	-1	nt	nt	nt
CCOC(=O)c1cnc(-n2nc(C)cc2C)nc1NC1CCCC1	45*	52*	39	97*	-35	nt	51*	44*
CC(OC(=O)c1cccnc1SCc1cc(=O)n2ccccc2n1)c1ccccn1 (stereo not drawn)	24	40	33	-3	1	nt	nt	nt
CO/N=C/c1ccc(Sc2ccccc2)c([N+](=O)[O-])c1	-9	-4	-6	14	-34	nt	nt	nt
Cc1cc(C)nc(NC(=O)c2cc(-c3ccc(C)s3)nc3ccccc23)c1	11	21	25	15	18	nt	nt	nt
O=C(/C=C/c1ccc(Cl)c(Cl)c1)n1cccn1	50*	59*	61*	-5	-15	41*	-13	44*
CCOc1ccc(NC(=O)COC(=O)CC2CCCCC2)cc1	15	31	-21	nt	-14	nt	nt	nt
O=C(c1ccccn1)c1conc1C(=O)c1ccc(Br)cc1	72*	78*	69*	3	10	73*	63*	87*
COc1cc(/C=C(\C#N)C(=O)NCC2CCCO2)ccc1OC(=O)c1ccco1 (stereo not drawn)	34	64*	40*	nt	nt	34*	nt	53*
CCOC(=O)N1CCN(S(=O)(=O)c2ccc(C(=O)Nc3nnc(C)o3)cc2)CC1	-10	-1	15	-4	12	nt	nt	nt
N#C/C(=C\c1ccccc1[N+](=O)[O-])C(=O)NC1CCCCC1	72*	76*	75*	2	-19	84*	83*	73*
COc1ccc(OC)c(S(=O)(=O)NCC(c2ccc3c(c2)OCO3)N2CCOCC2)c1 (stereo not drawn)	0	3	-16	-5	nt	nt	nt	nt
O=c1n(Cc2ccc(Cl)cc2)c2sc3c(c2c2ncnn12)CCCC3	-2	68*	44*	32	-27	27	nt	58*
COc1ccc2[nH]c3c(c2c1)CCN1C(=O)C(CC(=O)NCc2ccco2)C[C@H](C(=O)N2CCOCC2)[C@@]31CCC1CCCC1 (stereo partly drawn)	1	37	16	nt	-26	nt	nt	nt
Cc1ccc(NC(=O)c2cccc3cccnc23)cc1	31	65*	42*	0	25	41*	nt	80*
COc1ccc([N+](=O)[O-])cc1NS(=O)(=O)c1ccc(C)cc1	20	35	-1	10	6	nt	nt	nt
Nc1c(C(=O)Nc2ccc3c(c2)OCCO3)nnn1Cc1cccc(Cl)c1	11	23	17	22	nt	nt	nt	nt
CCn1c(=O)n(CC)c2cc(N3CCCC3)c(NC(=O)c3ccccc3OC)cc21	9	46	-26	12	-31	nt	nt	nt
CN(Cc1ccccc1)C(=O)c1ccc([N+](=O)[O-])o1	75*	50*	68*	-7	-15	69*	72*	64*
O=c1c2c3c(sc2ncn1/N=C/c1ccncc1)CCCC3	43*	66*	61*	-3	10	62*	50*	27
COC(=O)COc1ccc2c(c1)O/C(=C\c1cccc([N+](=O)[O-])c1)C2=O	27	26	27	6	8	nt	nt	nt
CC(=O)Nc1cccc(NC(=O)c2cccc3cccnc23)c1	-5	9	4	1	5	nt	nt	nt
CN1CCN(C(=O)c2cc(=O)c3cc(Cl)cc(Cl)c3o2)CC1	-10	-12	-5	-1	12	nt	nt	nt
N#Cc1c([N+](=O)[O-])cc([N+](=O)[O-])cc1S(=O)(=O)Cc1ccccc1	54*	67*	62*	nt	-6	61*	64*	87*

Bioassay records (PubChem BioAssay)
